# In PubChem BioAssay:
# “And” between values parts separate entries of the source, which are not always exact repeats. Equal values may be shown once. Inconclusive results are not listed. The source made the active and inactive calls.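 How the source made its calls, unless noted: active means normalized viability below 100% at a tested concentration; inactive means the rest.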
# Assays:
# [1] = growth inhibition of DIPG glioma cells, dose response, cell-based, SU-DIPG-XVII, MIPE5.0, CellTiter-Glo, qHTS (AID 1347060; cut-off not given, nearly all actives have AC50 up to about 26 µM;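 on AC50: cells exposed to compound for 48 hours before viability readout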); conditions: SU-DIPG-XVII viability, CellTiter-Glo ATP luminescence
# [2] = growth inhibition of DIPG glioma cells, dose response, cell-based, SU-DIPG-IV, MIPE4.0, CellTiter-Glo, qHTS (AID 1347063; cut-off not given, nearly all actives have AC50 up to about 30 µM;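 further: compound exposure lasted 48 hours before the viability readout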); conditions: SU-DIPG-IV viability, CellTiter-Glo ATP luminescence
# [3] = growth inhibition of DIPG glioma cells, dose response, cell-based, SU-DIPG-XIII, MIPE5.0, CellTiter-Glo, qHTS (AID 1347064; cut-off not given, nearly all actives have AC50 up to about 23 µM;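 on AC50: cells exposed to compound for 48 hours before the viability read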); conditions: SU-DIPG-XIII viability, CellTiter-Glo ATP luminescence
# [4] = viability loss in pontine glioma line – cell-based, SU-DIPG-XXV, MIPE5.0, CellTiter-Glo, qHTS, dose response (AID 1347065; cut-off not given, nearly all actives have AC50 up to about 26 µM;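 further: cells exposed to compound for 48 hours before ATP readout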); conditions: CellTiter-Glo ATP luminescence
# [5] = SU-DIPG-VI glioma cell viability, MIPE4.0 library, CellTiter-Glo luminescence, qHTS (AID 1347066; cut-off not given, nearly all actives have AC50 up to about 30 µM;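 further: cells exposed to compound for 48 hours before readout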); conditions: CellTiter-Glo ATP luminescence
# [6] = JHH-DIPG-1 glioma cell viability, MIPE5.0 library, CellTiter-Glo luminescence, qHTS (AID 1347067; cut-off not given, nearly all actives have AC50 up to about 26 µM;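 further: cells exposed to compound for 48 hours before readout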); conditions: JHH-DIPG-1 glioma viability, CellTiter-Glo ATP luminescence
# [7] = SU-DIPG-XXV glioma cell viability, MIPE5.0 library, qHTS (AID 1347068; cut-off not given, nearly all actives have IC50 up to about 30 µM;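 on IC50: cells exposed to compound for 48 hours before viability readout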)
# [8] = sensitizers of A549 cells to miR-34 induction, primary screen, imaging, A549 dox-inducible miR-34, nuclei and caspase counts (AID 1347080;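 active means compounds whose cell count with miR-34 switched on is under 0.7 times the count with it off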); conditions: A549 miR-34 inducible, Hoechst nuclei count, 48 h
# [9] = survival rescue of mitochondrial mutant cells in low glucose, primary screen, MELAS cybrids, Rieske KO mouse fibroblasts, CellTiter-Glo (AID 1508586;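 active means mean z-score across replicates of 1.96 or higher in either the MELAS or the Rieske mutant cell line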;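 further: z relative to plate mean and SD of compound and empty wells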)
# [10] = modifiers of HSF1 nuclear foci, imaging, Selleck Cancer Library (AID 1347162; in the data active means plate-normalised HSF1 focus index below about 0.46); conditions: human cells, at 10 µM; SSMD: measured here: HSF1 foci SSMD mean; cell count: measured here: cell number; plate-normalised HSF1 focus index: stronger effect = lower value
# [11] = ovarian cancer cell viability with rucaparib, profiling panel, oncology-focused library, rucaparib conditional (AID 1508598); conditions: patient-derived ovarian cancer cells, CellTiter-Glo viability, 144 h, stronger effect = lower value
# [12] = stronger effect = lower value, cell number ratio, induced over uninduced
# [13] = measured here: relative caspase fold change +Dox/-Dox
# [14] = measured here: total cells with miR-34 induction, stronger effect = lower value
# [15] = measured here: total cells without miR-34 induction
# [16] = MELAS cybrid survival, CellTiter-Glo 48 h, stronger effect = higher value
# [17] = Rieske KO mouse fibroblast survival, CellTiter-Glo 72 h
structure (smiles),measurement,setting,value
CC(C)c1cc(C(C)C)c(CC(=O)NS(=O)(=O)Oc2c(C(C)C)cccc2C(C)C)c(C(C)C)c1,AC50,[1],10.5 µM (active)
same,AC50,[2],20.9 µM (active)
same,AC50,[3],13.2 µM (active)
same,AC50,[4],9.34 µM (active)
same,AC50,[5],10.5 µM (active)
same,AC50,[6],11.8 µM (active)
same,IC50,[7],8.33 µM (active)
same,fold change,[8]; [12],0.956 (inactive)
same,fold change,[8]; [13],0.65
same,cell count,[8]; [14],5000
same,cell count,[8]; [15],5220
same,z-score,[9]; [16],-0.406 (inactive)
same,z-score,[9]; [17],0.969
CC(C)CNc1ccnc(NCc2csc(-c3ccccc3)n2)n1,AC50,[1],16.6 µM (active)
same,AC50,[2],16.6 µM (active)
same,AC50,[3],14.8 µM (active)
same,AC50,[4],16.6 µM (active)
same,AC50,[5],20.9 µM (active)
same,AC50,[6],20.9 µM (active)
CC(C)=CCC/C(C)=C/CC/C(C)=C/CSc1ccccc1C(=O)O,outcome,[1],inactive
same,AC50,[2],0.526 µM (active)
same,outcome,[6],inactive
same,outcome,[7],inactive
same,SSMD,[10],2.56
same,cell count,[10],6790
same,plate-normalised HSF1 focus index,[10],1.15 (inactive)
CCCc1cc(C)[nH]c(=O)c1CNC(=O)c1cc(-c2ccnc(N3CCN(C)CC3)c2)cc2c1cnn2C(C)C,outcome,[1],inactive
same,outcome,[3],inactive
same,outcome,[4],inactive
CN1c2ccccc2C(=O)N2CCc3c([nH]c4ccccc34)C21 (centres undefined),AC50,[1],2.95 µM (active)
same,outcome,[2],inactive
same,AC50,[4],2.35 µM (active)
same,outcome,[5],inactive
same,AC50,[6],5.25 µM (active)
CC(=O)Oc1cc2c(s1)CCN(C(C(=O)C1CC1)c1ccccc1F)C2 (centres undefined),outcome,[1],inactive
same,AC50,[2],16.6 µM (active)
same,outcome,[4],inactive
same,outcome,[6],inactive
same,outcome,[7],inactive
same,fold change,[8]; [12],0.891 (inactive) and 0.933 (inactive)
same,fold change,[8]; [13],0.621 and 0.805
same,cell count,[8]; [14],7600 and 7230
same,cell count,[8]; [15],8520 and 7750
same,z-score,[9]; [16],-1.04 (inactive) and -0.446 (inactive)
same,z-score,[9]; [17],-0.245 and 0.545
N#Cc1ccc(COC[C@H]2O[C@@H](n3c(NCc4ccc(Cl)c(Cl)c4)nc4c(N)ncnc43)[C@H](O)[C@@H]2O)cc1,AC50,[1],14.8 µM (active)
same,AC50,[2],2.35 µM (active)
same,AC50,[4],18.6 µM (active)
same,outcome,[5],inactive
same,AC50,[6],18.6 µM (active)
C[C@H]1Oc2cc(cnc2N)-c2c(nn(C)c2C#N)CN(C)C(=O)c2ccc(F)cc21,AC50,[1],14.8 µM (active)
same,AC50,[3],10.5 µM (active)
same,AC50,[4],9.34 µM (active)
CC[C@H](CC#N)OC(=O)N[C@@H](C)c1cccc(NC(=O)Nc2ccc(-c3cnco3)c(OC)c2)c1,AC50,[1],0.525 µM (active)
same,AC50,[2],1.32 µM (active)
same,AC50,[4],0.468 µM (active)
same,AC50,[6],2.63 µM (active)
same,IC50,[7],14.8 µM (active)
CNc1nc(Nc2ccc(C(=O)N3CCOCC3)cc2OC)ncc1Cl,outcome,[1],inactive
same,outcome,[2],inactive
same,outcome,[3],inactive
same,outcome,[5],inactive
same,outcome,[7],inactive
OCCn1cc(-c2ccc3c(c2)CC/C3=N\O)c(-c2ccncc2)n1,AC50,[1],14.8 µM (active)
same,outcome,[2],inactive
same,outcome,[7],inactive
same,SSMD,[10],1.73
same,cell count,[10],6750
same,plate-normalised HSF1 focus index,[10],1.09 (inactive)
Cc1cc(-c2nc3cc(F)ccc3s2)ccc1NC(=O)[C@@H](N)CCCCN,AC50,[1],20.9 µM (active)
same,AC50,[3],20.9 µM (active)
Nc1ccn([C@@H]2O[C@H](CO)[C@@H](O)C2(F)F)c(=O)n1,AC50,[1],0.0186 µM (active)
same,AC50,[2],0.526 µM (active)
same,outcome,[5],inactive
same,outcome,[6],inactive
same,outcome,[7],inactive
same,fold change,[8]; [12],0.809 (inactive)
same,fold change,[8]; [13],2.54
same,cell count,[8]; [14],2200
same,cell count,[8]; [15],2720
same,z-score,[9]; [16],0.323 and -0.775
same,z-score,[9]; [17],10.5 and 7.93
same,viability,"[11]; at 0.000305 µM, OCI-C5x cells, with rucaparib 10 µM, 100% = cells with rucaparib alone",107% (inactive)
same,viability,"[11]; at 0.000305 µM, OCI-C5x cells, without rucaparib",87.2% (active)
same,viability,"[11]; at 0.000305 µM, OCI-P5x cells, with rucaparib 20 µM, 100% = cells with rucaparib alone",74.1% (active)
same,viability,"[11]; at 0.000305 µM, OCI-P5x cells, without rucaparib",32.9% (active)
same,viability,"[11]; at 0.00122 µM, OCI-C5x cells, with rucaparib 10 µM, 100% = cells with rucaparib alone",90.4% (active)
same,viability,"[11]; at 0.00122 µM, OCI-C5x cells, without rucaparib",93.9% (active)
same,viability,"[11]; at 0.00122 µM, OCI-P5x cells, with rucaparib 20 µM, 100% = cells with rucaparib alone",55.8% (active)
same,viability,"[11]; at 0.00122 µM, OCI-P5x cells, without rucaparib",27% (active)
same,viability,"[11]; at 0.00488 µM, OCI-C5x cells, with rucaparib 10 µM, 100% = cells with rucaparib alone",81% (active)
same,viability,"[11]; at 0.00488 µM, OCI-C5x cells, without rucaparib",80% (active)
same,viability,"[11]; at 0.00488 µM, OCI-P5x cells, with rucaparib 20 µM, 100% = cells with rucaparib alone",57.2% (active)
same,viability,"[11]; at 0.00488 µM, OCI-P5x cells, without rucaparib",22.9% (active)
same,viability,"[11]; at 0.0195 µM, OCI-C5x cells, with rucaparib 10 µM, 100% = cells with rucaparib alone",69.2% (active)
same,viability,"[11]; at 0.0195 µM, OCI-C5x cells, without rucaparib",58.3% (active)
same,viability,"[11]; at 0.0195 µM, OCI-P5x cells, with rucaparib 20 µM, 100% = cells with rucaparib alone",47.3% (active)
same,viability,"[11]; at 0.0195 µM, OCI-P5x cells, without rucaparib",22% (active)
same,viability,"[11]; at 0.0781 µM, OCI-C5x cells, with rucaparib 10 µM, 100% = cells with rucaparib alone",56.5% (active)
same,viability,"[11]; at 0.0781 µM, OCI-C5x cells, without rucaparib",47.8% (active)
same,viability,"[11]; at 0.0781 µM, OCI-P5x cells, with rucaparib 20 µM, 100% = cells with rucaparib alone",50.9% (active)
same,viability,"[11]; at 0.0781 µM, OCI-P5x cells, without rucaparib",25.3% (active)
same,viability,"[11]; at 0.313 µM, OCI-C5x cells, with rucaparib 10 µM, 100% = cells with rucaparib alone",36.8% (active)
same,viability,"[11]; at 0.313 µM, OCI-C5x cells, without rucaparib",35.1% (active)
same,viability,"[11]; at 0.313 µM, OCI-P5x cells, with rucaparib 20 µM, 100% = cells with rucaparib alone",58.9% (active)
same,viability,"[11]; at 0.313 µM, OCI-P5x cells, without rucaparib",22.7% (active)
same,viability,"[11]; at 1.25 µM, OCI-C5x cells, with rucaparib 10 µM, 100% = cells with rucaparib alone",33.1% (active)
same,viability,"[11]; at 1.25 µM, OCI-C5x cells, without rucaparib",30.2% (active)
same,viability,"[11]; at 1.25 µM, OCI-P5x cells, with rucaparib 20 µM, 100% = cells with rucaparib alone",53.9% (active)
same,viability,"[11]; at 1.25 µM, OCI-P5x cells, without rucaparib",25.7% (active)
same,viability,"[11]; at 5 µM, OCI-C5x cells, with rucaparib 10 µM, 100% = cells with rucaparib alone",14.3% (active)
same,viability,"[11]; at 5 µM, OCI-C5x cells, without rucaparib",14.2% (active)
same,viability,"[11]; at 5 µM, OCI-P5x cells, with rucaparib 20 µM, 100% = cells with rucaparib alone",42.3% (active)
same,viability,"[11]; at 5 µM, OCI-P5x cells, without rucaparib",17.7% (active)
